Compound activity as filed in PubChem BioAssay.
Rows were chosen to be rich in hits. Some 9.2% of all compounds tested hit in one or more screens of this group.
FLuc counter – qHTS profiling assay for firefly luciferase inhibitor/activator using purifed enzyme and Km concentrations of substrates (counterscreen for miR-21 project) | actives 6.9% (n = 360,000) | Luciferin 4-monooxygenase (Photinus pyralis), P08659 | purified FLuc, Km substrates, luminescence inhibition | Potency, µM (series often up to 57.5 µM), inactives show at the highest dose activity change, negative = inhibition, actives largely listed as inhibitors;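 note: plate controls were vehicle for no effect and reference inhibitor for full effect; nearly all actives have a fitted effect of over 55% in size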
Target sequence (P08659 whole entry, looked up): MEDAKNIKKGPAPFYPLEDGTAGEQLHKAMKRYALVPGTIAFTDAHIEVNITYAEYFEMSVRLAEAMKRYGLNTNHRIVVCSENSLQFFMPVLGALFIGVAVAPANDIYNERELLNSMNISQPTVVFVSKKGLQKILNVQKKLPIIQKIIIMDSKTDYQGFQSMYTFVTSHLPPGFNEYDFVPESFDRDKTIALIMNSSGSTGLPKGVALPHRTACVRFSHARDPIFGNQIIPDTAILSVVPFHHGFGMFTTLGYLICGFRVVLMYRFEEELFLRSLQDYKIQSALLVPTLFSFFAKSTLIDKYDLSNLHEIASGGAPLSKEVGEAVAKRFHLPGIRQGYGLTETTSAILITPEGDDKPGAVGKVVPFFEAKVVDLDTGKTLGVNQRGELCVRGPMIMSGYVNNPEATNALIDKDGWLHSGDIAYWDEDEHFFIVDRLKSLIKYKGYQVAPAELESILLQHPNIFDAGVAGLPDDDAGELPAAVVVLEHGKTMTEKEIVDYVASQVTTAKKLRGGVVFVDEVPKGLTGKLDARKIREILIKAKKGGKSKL
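Biochemical qHTS of compounds, final roughly 60 µM downward over six points, against 10 nM purified firefly luciferase using Km concentrations of substrates (10 uM D-luciferin, 10 uM ATP) in Tris acetate pH 7.5 buffer; luminescence output.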
Rab9 promoter act – qHTS Assay for Rab9 Promoter Activators; Huh7 Rab9 promoter-luciferase reporter, luminescence, 24 h; AID 485297, 2010; actives 2.8% (n = 320,000); Potency, µM (series often up to 9.22 µM), inactives show at the highest dose activation, negative = inhibition, actives largely listed as activators; note: % of control where 0% means no effect; nearly all actives have a fitted effect of over 60% in size
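Rab9 promoter-driven luciferase in stably transfected Huh7 cells; 1500 cells/well rested 2 h, exposed to compound in DMSO for 24 h at 37 °C, 5% CO2. Luminescence read 10 min after adding luciferase reagent at ambient temperature.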
NPC1 prom act – qHTS Assay for NPC1 Promoter Activators; actives 2.4% (n = 320,000); Huh7 NPC1 promoter luciferase reporter, 24 h; AID 485313, 2010; Potency, µM (titrated, usually from 9.22 µM), inactives show at the highest dose activation, hits mostly activators; note: % of control where 0% means no effect; nearly all actives have a fitted effect of over 60% in size
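NPC1 promoter–luciferase Huh7 cells; 24 h compound; luminescence.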
SMN2 splice enh – qHTS Assay for Enhancers of SMN2 Splice Variant Expression. HEK293 SMN2-luciferase splicing reporter, luminescence, 30-36 h. Potency, µM (doses to about 46.1 µM), for the others: top-dose activity change, positive = activation, actives largely listed as activators. actives 2.8% (n = 210,000). AID 1458, 2008; note: % of control where 0% means no effect; nearly all actives have a fitted effect of over 55% in size
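HEK293 cells carry an SMN2 […]–luciferase reporter in which exon 7 inclusion puts luciferase in frame. Cells were plated 10-12 h before compound addition, then incubated 30-36 h at 37C. ONE-Glo luminescence was read; sodium butyrate at 4.5 mM final served as control.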
ELG1 repair inh – qHTS screen for small molecules that inhibit ELG1-dependent DNA repair in human embryonic kidney (HEK293T) cells expressing luciferase-tagged ELG1. HEK293T ELG1-luciferase reporter, luminescence, 16 h; DNA damage induced by 5-fluorouridine. Potency, µM (highest dose often 46.1 µM), for the others: top-dose activity change, negative = inhibition, actives largely listed as inhibitors. actives 2.3% (n = 330,000). AID 504467, 2011; note: % is set by controls: 0 for no effect and ±100 for the full control effect; nearly all actives have a fitted effect of over 55% in size
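DMSO vehicle served as the neutral condition. Each well held 2,000 cells given 5-fluorouridine plus compound; after 16 hr at 37 °C/5% CO2, ONE-Glo was added and luciferase measured 30 min later.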
ELG1 genotox – qHTS screen for small molecules that induce genotoxicity in human embryonic kidney (HEK293T) cells expressing luciferase-tagged ELG1. actives 1.3% (n = 330,000). Potency, µM (series often up to 46 µM), inactives show top-dose activity change, positive = activation, actives largely listed as activators. HEK293T ELG1-luciferase reporter, luminescence, 16 h; note: % of control where 0% means no effect; nearly all actives have a fitted effect of over 60% in size
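ELG1-luciferase HEK293T cells, 2,000/well; compound pinned in; 16 hr, 37 °C, 5% CO2; ONE-Glo, 30 min RT; luminescence on CCD imager.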
Active calls of the source: *; ? = inconclusive; / = no result given; [ ] = another dose, or the depositor's remark. Calls come from the whole dose curve; as a rule, active = well fitted curve in the direction sought with a large enough effect; inconclusive = small, poorly fitted or top-dose-only effect, or another doubt; inactive = no such curve, though single readings can be large; an effect the other way counts as inactive or inconclusive. Potency is the fitted concentration of half-maximal effect.

SMILES	FLuc counter	Rab9 promoter act	NPC1 prom act	SMN2 splice enh	ELG1 repair inh	ELG1 genotox
CCN(CC)c1ccc2cc(C(C)=O)c(=O)oc2c1	?	20%	1%	4%	?	?
Nc1[nH]nc2nc(N3CCCC3)nc(-c3ccccc3)c12	2%	-1%	5%	-5%	-1%	3%
O=Cc1c(-c2ccccc2)cc2oc3ccccc3cc1-2	0.76µM*	3.5µM*	26%	/	?	3.7µM*
O=C(O)c1ccc(Cl)cc1NC(=O)C1CCCO1 (stereo not given)	2%	/	/	-7%	/	/
Cc1cc(C)cc(NC(=O)C2CCN(S(=O)(=O)c3c(C)noc3/C=C/c3ccco3)CC2)c1	-2%	/	/	-5%	/	/
CN(/N=C/c1ccncc1)C1=NCCN1	-2%	8%	-3%	/	6%	0%
COc1ccc(C(CNC(=O)c2oc3ccccc3c2C)N2CCCC2)cc1 (stereo not given)	21µM*	-9%	-3%	/	-13%	-1%
COc1cc(/C=C2\C(=O)NN(c3ccccc3)C2=O)cc([N+](=O)[O-])c1O	?	9%	-4%	3%	1%	7%
O=C(CSc1nc(O)cc(=O)n1-c1ccccc1)Nc1nc2ccccc2s1	-8%	3%	-2%	/	23%	-1%
O=C(COc1ccc(Cl)cc1Cl)NNC(=S)NCc1ccco1	?	2%	5%	/	24%	5%
CCN(CC(=O)Nc1ccc(NC(C)=O)cc1)C(=O)/C=C/c1c(C)nn(-c2ccc(F)cc2)c1C	-1%	4%	3%	/	8.2µM*	-9%
CCCS(=O)(=O)Nc1cc(-c2cn3cccc(C)c3n2)ccc1C	12µM*	/	/	29%	/	/
CCOc1cc(/C=N/N2CCN(Cc3ccccc3)CC2)ccc1O	2%	0%	0%	/	-1%	-1%
O=C(CCCN1C(=O)c2cccc3cccc(c23)C1=O)N1CCN(c2ccccc2)CC1	-2%	-3%	3%	-26%	?	-1%
Fc1cccc2sc(N3CCOCC3)nc12	?	21%	13%	?	?	14%
CCCOc1ccc(-c2c(C(=O)N/N=C(\C)COc3ccccc3)nnn2-c2nonc2N)cc1	5%	-2%	0%	/	11%	0%
COc1ccc(C(=O)N2CCC3(CCCN(Cc4ccc(C#N)cc4)C3)CC2)cc1	/	/	/	-15%	/	/
CCOc1ccc(N(CC(=O)NC(C(C)C)C(C)C)S(=O)(=O)c2ccc(OC)c(OC)c2)cc1	0%	-5%	-3%	-16%	-13%	-12%
O=C(c1cnn2c(C(F)(F)F)cc(-c3cccs3)nc12)N1CCN(C(c2ccccc2)c2ccccc2)CC1	2%	-2%	-8%	-17%	5.8µM*	-3%
Cc1ccc(-c2cc(C(F)(F)F)n3nc(-c4ccc(Cl)cc4)cc3n2)cc1	2%	/	/	-5%	/	/
O=C(Nc1cccc(-c2cn3cccnc3n2)c1)Nc1ccccc1F	13µM*	?	-4%	-8%	?	-12%
Cc1c(C(=O)NCc2c(F)cc(F)cc2F)oc2ccc(S(=O)(=O)N3CCOCC3)cc12	-2%	2%	-4%	/	29µM*	-17%
O=C(c1ccncc1)N1CCC2(CC1)CN(c1cccc(-c3ccccc3)c1)C2	/	/	/	-45%	/	/
COC(=O)c1c(NC(=O)c2ccc(C)cc2)csc1C	11µM*	-2%	-5%	/	2%	0%
C#CCn1cccc(C(=O)Nc2ccc(OC)cc2)c1=O	19µM*	19%[1.84 µM]	29%	/	?	14%
SMILES	FLuc counter	Rab9 promoter act	NPC1 prom act	SMN2 splice enh	ELG1 repair inh	ELG1 genotox
CN(CC(=O)Nc1ccccc1Cl)C(=O)c1cccc(S(=O)(=O)N2CCN(Cc3ccccc3)CC2)c1	1%	-18%	-13%	/	?	?
Cc1cc(C=C2C(=O)c3ccccc3C2=O)c(C)n1C	3µM*	0%	1%	?	?	?
CC(C)OC(=O)CSc1nnnn1-c1ccc2c(c1)OCCO2	17µM*	?	22%	-1%	?	2%
O=C(Nc1cccc(-c2ccc(N3CCCCC3)nn2)c1)C(F)(F)F	1.3µM*	0.79µM*	0.28µM*	/	?	?
COc1ccc(CN(C)CC(=O)Nc2cc(OC)c([N+](=O)[O-])cc2C)c(OC)c1	5%	-7%	-3%	-38%	16µM*	-9%
CC(NC(=O)c1cc(-c2ccc3c(c2)OCO3)nc2ccccc12)C(C)(C)C (stereo not given)	-14%	-3%	0%	6%	-2%	0%
COc1cccc(CN2CCN(Cc3cc(OC)c(OC)cc3[N+](=O)[O-])CC2)c1	5%	-7%	1%	-25%	?	1%
O=C(Nc1ccc([N+](=O)[O-])cn1)c1ccc2c(c1)OCO2	-6%	1.6µM*	?	?	?	14%
Cc1ccc(C(=O)C=CNNC(=O)c2ccccc2)cc1	24µM*	9%	12%	/	?	-1%
CCOC(=O)N1CCN(S(=O)(=O)c2ccc(C(=O)Nc3nc4ccccc4s3)cc2)CC1	0%	-6%	0%	-16%	-15%	-1%
Cc1ccc([N+](=O)[O-])cc1N/C=C1\CCc2ccccc2C1=O	?	?	4.5µM*	-6%	?	12%
Cc1cc(Cl)ccc1OCC(=O)Nc1nc(-c2cccs2)cs1	24µM*	-1%	-3%	-10%	16%	-1%
CC(c1nccs1)N(C)C(=O)CCc1nnc(-c2ccc(-c3ccccc3)cc2)o1 (stereo not given)	12µM*	18%	14%	/	-4%	-4%
CCOC(=O)c1c(C)[nH]c(C2=NNC(=Nc3ccccc3)SC2)c1C	12µM*	2.5µM*	?	/	?	-6%
COc1ccc(OC)c(NC(=O)C(=O)NCCC2=CCCCC2)c1	-3%	9%	2%	-12%	8%	0%
O=C(CSCc1cccc(F)c1)N1CCN(c2ccccc2)CC1	13µM*	?	3.2µM*	13µM*	?	13µM*
O=C(NC1CCCCC1)c1cc(-c2ccc(O)cc2)on1	?	3.2µM*	2.5µM*	/	?	?
CC(=O)Nc1ccc(SCC(=O)Nc2ccccc2-c2ccccc2)cc1	-2%	-2%	4%	-29%	-19%	0%
